Among all 190,000 compounds or so, about 1,300 (0.68%) were called active. Rule as the data show it: active = inhibition above about 50%; inactive = the rest. This excerpt belongs to a sample that is enriched for actives.
Biological target: Mannose-6-phosphate isomerase (Homo sapiens) (UniProt P34949)
Assay: MPI inhibition at elevated mannose 6-phosphate – biochemical, fluorescence intensity, high mannose 6-phosphate, primary screen (AID 1220)
Details: recombinant PMI enzyme, coupled fluorescence intensity; at 20 µM; active compounds read high

Chain of Mannose-6-phosphate isomerase (Homo sapiens) (P34949 whole entry, looked up): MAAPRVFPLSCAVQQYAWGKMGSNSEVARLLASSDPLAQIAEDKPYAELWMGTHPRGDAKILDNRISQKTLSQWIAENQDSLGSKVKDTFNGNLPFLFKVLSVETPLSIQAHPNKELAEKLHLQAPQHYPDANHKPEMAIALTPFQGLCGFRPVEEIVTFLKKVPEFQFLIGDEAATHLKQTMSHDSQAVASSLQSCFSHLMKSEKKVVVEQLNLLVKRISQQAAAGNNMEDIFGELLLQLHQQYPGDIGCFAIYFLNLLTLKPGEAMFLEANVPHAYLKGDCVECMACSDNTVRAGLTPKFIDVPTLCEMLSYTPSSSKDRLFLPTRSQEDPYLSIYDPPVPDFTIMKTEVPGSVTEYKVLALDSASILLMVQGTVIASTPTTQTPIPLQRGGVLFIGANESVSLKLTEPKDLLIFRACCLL

SMILES	inhibition
COC(=O)C1=C(C)OC(N)=C(C#N)C1c1ccccc1 (stereo unspecified)	-8.8% (inactive)
CSc1cccc(NC(=O)C2CCN(S(C)(=O)=O)CC2)c1	5.6% (inactive)
COc1ccc(Cn2nnc3c(=O)[nH]c(C4CCCN(C(=O)c5ccccc5)C4)nc32)cc1 (stereo unspecified)	-5.4% (inactive)
CCOC(=O)N/C(N)=N/c1nc2ccccc2s1	-3.7% (inactive)
CCn1ncc(NC(=S)NCCc2ccccc2)c1C(N)=O	5.4% (inactive)
Cc1ccc(C(C(=O)NCc2ccco2)N(C(=O)Cc2cccs2)c2cccnc2)cc1 (stereo unspecified)	-5% (inactive)
CC1CCC(C(C)C)C(OCC[N+](C)(C)C)C1 (stereo unspecified)	8.9% (inactive)
Nc1nc(SCC(=O)NCCCO)nc2sc3c(c12)CCC3	57% (active)
Fc1ccc(C2=Nc3cccc4cccc(c34)N2)cc1	45.2% (inactive)
CCc1ccccc1S(=O)(=O)Cc1ccc(C(=O)NCc2ccc3c(c2)OCO3)o1	-1.6% (inactive)
O=c1[nH]c2ccccc2c2ccccc12	3.6% (inactive)
Cc1ccc(CC(=O)Nc2cccnc2)cc1	10.1% (inactive)
COc1cc(-c2nc3ccccn3c2/N=C/c2ccccc2)ccc1O	14.6% (inactive)
N#CCCCN1C(=O)C(=C(C#N)C#N)c2ccccc21	59.5% (active)
COc1ccc(/C=C/C(=O)c2ccc(OC)cc2OC)cc1	2.1% (inactive)
Cc1cc2c3c(c1)C1(C(=O)N3C(C)(C)CC2C)C(C#N)=C(N)Oc2cc(O)ccc21 (stereo unspecified)	18.9% (inactive)
N#CCSc1nc2sc3c(c2c(=O)n1C1CCCCC1)CCCC3	52.4% (active)
COc1ccc(C)cc1-n1c(SCC(=O)Nc2cc(C)on2)nc2ccccc2c1=O	10.8% (inactive)
Cc1cc2ccccn2c1C(=O)c1ccc(Cl)c([N+](=O)[O-])c1	3.4% (inactive)
CCOC(=O)/C=C/C(=O)OCC(=O)Nc1c(Cl)cccc1Cl	-9.4% (inactive)
Cc1cc(C)n2c(SC/C(O)=C(\C#N)c3nc4ccccc4[nH]3)nnc2n1	53.4% (active)
CC(=O)N1C(=O)C2(C(C#N)=C(N)Oc3cc(C)oc(=O)c32)c2ccccc21 (stereo unspecified)	11% (inactive)
COc1ccccc1NC(=S)N1CCN(C(=O)c2ccco2)CC1	-3% (inactive)
CC[n+]1c(/C=C/N(C)c2ccccc2)oc2ccccc21	36.4% (inactive)
O=c1[nH]c(Cc2ccccn2)nc2scc(-c3ccccc3Cl)c12	-108% (inactive)
Cc1nn(-c2cccc(Cl)c2)c(Cl)c1/C=N/NC(=O)c1cccnc1	55.5% (active)

SMILES	inhibition
Cc1cc(/C=C(\C#N)C(=O)NC2CCCCCC2)c(C)[nH]1	1.5% (inactive)
Cc1c(Cl)c([N+](=O)[O-])nn1CCCC(=O)N1CCN(c2ccccc2)CC1	-19.1% (inactive)
CCN(C(=O)c1ccc(NC(C)=O)cc1)c1ccccc1C	-3% (inactive)
COc1ccc(CN2C(=O)Cc3c2nc(N)c2c(N)nc(N4CCCCC4)c(C#N)c32)cc1	37.8% (inactive)
C=CCc1cccc(/C=N/NC(=O)CNc2cccc3ccccc23)c1O	55.2% (active)
CCCNC(=O)/C=C/c1ccc(S(=O)(=O)Nc2ccccc2OC)cc1	-3.6% (inactive)
CN1C(=S)SC(N(O)C(=O)Nc2cccc3ccccc23)C1(C)C (stereo unspecified)	62.9% (active)
COc1ccc(/C(=C/Nc2cccc(Br)c2)C(C)=O)cc1OC	4.4% (inactive)
COc1ccc(OC)c(-c2nnc(NC(=O)C(C)Sc3nncn3C)s2)c1 (stereo unspecified)	91.6% (active)
CCN(CC)C(=O)C(=O)Nc1ccc(OCc2ccccc2)cc1	0.5% (inactive)
O=C1c2ccccc2C(=O)N1Cc1nc(-c2ccccc2)no1	-1.3% (inactive)
Cc1csc(=Nc2c(C)n(C)n(-c3ccccc3)c2=O)n1-c1ccccc1	5.3% (inactive)
O=C1NC(=Nc2ccccc2)c2ccc([N+](=O)[O-])cc21	-7.3% (inactive)
COc1ccc(CNCc2ccco2)cc1OCc1ccccc1	10.6% (inactive)
O=C(O)c1cccc(NC2=C(Cl)C(=O)c3ccccc3C2=O)c1	39.9% (inactive)
NC(CO)C(=O)NNCc1ccc(O)c(O)c1O (stereo unspecified)	60.4% (active)
CC(=O)NC(=S)Nc1ccc(S(=O)(=O)N2CCOCC2)cc1	-4.7% (inactive)
Cc1c(NC(=O)CN2c3cccc4cccc(c34)S2(=O)=O)c(=O)n(-c2ccccc2)n1C	5% (inactive)
COCCN(C(=O)CSc1nnc(-c2ccccc2F)n1C)c1c(N)n(Cc2ccccc2)c(=O)[nH]c1=O	-3.1% (inactive)
COc1ccc(-c2cccc(C(=O)NCC(=O)O)c2)cc1	2.2% (inactive)
COc1cc(C(=O)OCCNC(=O)c2ccncc2)cc(OC)c1OC	-20% (inactive)
Cc1ccccc1-c1nsc(SCC(=O)Nc2ccc3c(c2)OCO3)n1	14.2% (inactive)
O=C(NCC(F)(F)F)Nc1ccccn1	-4.8% (inactive)
CCOc1cc(/C=C2\N=C(SCC)SC2=O)cc([N+](=O)[O-])c1OC(C)=O	53.1% (active)
CC(C)c1ccc(CN(C)CC(O)c2ccccc2)cc1 (stereo unspecified)	-2.2% (inactive)
